Measurements taken from PubChem BioAssay AID1240 (Sanford-Burnham Center for Chemical Genomics, 2008).
The whole screen tested about 50,000 compounds, of which about 800 (1.6%) showed an effect of 50% or more. For the sample, strong results were picked, then their nearest neighbours and some compounds at random.

molecular target: Bcl-2-like protein 10 (Homo sapiens) (UniProt Q9HD36); test: TR3 peptide-Bcl-B binding displacers, biochemical primary FP assay, phenotype converters (AID 1240); settings: GST-Bcl-B / FITC-TR3 peptide fluorescence polarization; stronger effect = higher value; compound at 3.75 mg/L;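 also: 0% = Bcl-B with tracer peptide and DMSO and 100% = tracer peptide lacking Bcl-B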
Sequence (Q9HD36 whole entry, looked up): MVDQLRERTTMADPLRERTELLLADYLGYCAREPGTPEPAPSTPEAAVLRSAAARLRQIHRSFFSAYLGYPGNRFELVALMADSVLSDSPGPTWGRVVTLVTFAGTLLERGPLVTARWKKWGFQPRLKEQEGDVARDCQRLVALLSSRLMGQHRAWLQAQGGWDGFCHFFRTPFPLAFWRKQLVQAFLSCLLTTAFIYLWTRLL

Row | SMILES | displacement
1 | COc1ccc(CC(=O)N=Nc2c(O)n(CN3CCN(C)CC3)c3ccccc23)cc1 | -3%
2 | CCN(CC)c1ccc(/C=C(\C#N)c2nn(CCO)c(N)c2C#N)cc1 | 68.2%
3 | Clc1ccc(-c2ccc(/C=C\c3nc4ccccc4o3)o2)cc1 | 95.3%
4 | Cc1cc(/C=C2\C(=O)NC(=O)N(c3ccc4c(c3)OCO4)C2=O)c(C)n1-c1ccc(F)cc1 | 8%
5 | CN(C)/C(=N\S(=O)(=O)c1ccc(Br)cc1)c1ccccc1 | 96.8%
6 | CCOC(=O)c1ccccc1N(C(=O)C(F)(F)F)C1C=CS(=O)(=O)C1 (centres undefined) | -3.1%
7 | NC(CC(=O)OC1CCCCC1)C(=O)OC1CCCCC1 (centres undefined) | 74.3%
8 | Fc1cccc(-c2nnc3ccc(C(F)(F)F)cn23)c1 | -17%
9 | CCCOC(=O)c1c(NC(=O)c2c(-c3ccccc3)noc2C)sc2c1CCCCC2 | -7.2%
10 | O=CN1CCN(c2nc(-c3ccccc3)c3cc(Br)ccc3n2)CC1 | 84.9%
11 | COc1cc(C(=O)N2CCN(Cc3cccc(Oc4ccccc4)c3)CC2)cc(OC)c1OC | 132%
12 | CC1=CC(=O)C=C/C1=N\OS(=O)(=O)c1ccccc1 | 25.4%
13 | CCOc1cccc(-c2cc(C(=O)N3CCCCCC3)c3ccccc3n2)c1 | -10.2%
14 | O=C(O)c1ccc2c(c1)C(=O)N(c1ccc(-c3nnc(-c4ccccc4)o3)cc1)C2=O | 9%
15 | O=C(CC1S/C(=N\N=C\c2cccs2)NC1=O)Nc1ccc(Cl)c(Cl)c1 (centres undefined) | 7.8%
16 | O=c1[nH]c2ccc(Cl)cc2c(-c2ccccc2)c1N1CCOCC1 | -27.7%
17 | Cc1ccc([N+](=O)[O-])cc1-c1ccc(/C=C2\C(=O)NC(=O)N(c3ccc(Cl)cc3)C2=O)o1 | 6.8%
18 | CCC1=NN2C(=N)/C(=C/c3ccc(-c4ccccc4[N+](=O)[O-])o3)C(=O)N=C2S1 | 1.5%
19 | COc1ccc(OC)c(/C=C2/SC(=S)N(c3ccccc3OC)C2=O)c1 | -0.9%
20 | COC(=O)C(C)Oc1cc2oc(=O)cc(-c3ccccc3)c2cc1Cl (centres undefined) | 10.3%
21 | COc1ccc(N2C(=O)NC(=O)/C(=C/c3cccn3-c3cccc([N+](=O)[O-])c3)C2=O)cc1 | -4%
22 | CC(Sc1nnc(N)s1)c1ccccc1 (centres undefined) | 5.2%

Row | SMILES | displacement
23 | COc1ccc(C2=C/C(=C/c3cccs3)C(=O)O2)cc1 | 7.8%
24 | COC(=O)c1ccccc1NC(=O)CSc1nnc(-c2cccc(F)c2)n1-c1ccccc1 | -1.1%
25 | COc1cc(OC)cc(C(=O)O/N=C(\c2ccncc2)c2ccc([N+](=O)[O-])cc2)c1 | 10.5%
26 | COc1cccc(C2C(C(=O)Nc3ccccc3)=C(C)N=c3s/c(=C\c4sccc4C)c(=O)n32)c1 (centres undefined) | 46.7%
27 | Cc1ccc(C)c(NC(=O)/C=C/c2ccc(C)o2)c1 | 10.2%
28 | Cc1ccc(N[C@@H]2O[C@H](CO)[C@@H](O)[C@H](O)[C@@H]2O)cc1 | 11%
29 | O=C1/C(=C/c2ccc(Br)o2)Sc2ccccc21 | 92.7%
30 | CCOC(=O)c1c(NC(C)=O)sc2cc(C(C)(C)C)ccc12 | -4.1%
31 | O=C(/C=C/c1ccc([N+](=O)[O-])cc1)NC(=S)Nc1ccccc1Cl | -3.4%
32 | C=CCNCCCCOc1ccc(Br)cc1 | 8.5%
33 | COc1ccccc1NC(=O)C1=C(C)NC(=O)NC1c1cccc([N+](=O)[O-])c1 (centres undefined) | -7.1%
34 | COC(=O)c1cc(-c2ccc(Br)cc2)nc2ccccc12 | 0%
35 | Cn1c(=O)n(C)c2cc(/C=C(\C#N)c3nn(-c4ccccc4)c(N)c3C#N)ccc21 | 92.9%
36 | O=C(Oc1ccc(Cl)cc1)c1cccc(S(=O)(=O)N2CCOCC2)c1 | -8.4%
37 | COc1ccccc1OCCNC(=O)c1ccc(Br)cc1 | -19.3%
38 | CCOC(=O)CC(=O)CSc1nc(C)c2cc(OCC)ccc2n1 | 67.2%
39 | COc1ccc(/C=C(/C#N)C(=O)Nc2cccc(Br)c2)c(OC)c1 | -8.7%
40 | Cc1nc(C)c(/C(O)=C/c2nc3ccccc3[nH]c2=O)s1 | 61.6%
41 | CCOC(=O)C1=C(C)N=c2s/c(=C\c3cc4c(cc3Cl)OCO4)c(=O)n2C1c1cccs1 (centres undefined) | -8.9%
42 | Cc1ccc(CNC(=O)C(C)Oc2ccc(Cl)cc2Cl)cc1 (centres undefined) | -12.1%
43 | Cc1cc(Cl)ccc1OCC(=O)Nc1sc(C)c(C)c1C(N)=O | 79.1%
44 | CCOC(=O)/C(C#N)=C/c1ccc(OCc2c(C)no[n+]2[O-])cc1 | -1.9%

Row | SMILES | displacement
45 | Cc1ccc(S(=O)(=O)N/N=C/c2ccc(-c3ccc([N+](=O)[O-])cc3Br)o2)cc1 | 2.5%
46 | CCOc1ccc(N2C(=O)S/C(=C\c3ccc(C)o3)C2=O)cc1 | 108%
47 | O=C1/C(=C/c2ccc(-c3cc(Cl)ccc3Cl)o2)SC(=S)N1Cc1ccco1 | 14.1%
48 | O=c1[nH]c(=O)n(-c2ccccc2Cl)c(O)c1C=Nc1ccc(Cl)cc1 | 18.6%
49 | O=C1NC(=O)N(c2ccc(Cl)cc2)C(=O)/C1=C/c1ccc(-c2ccc(Cl)cc2[N+](=O)[O-])o1 | 10.6%
50 | COc1cc(Br)cc(/C=C(\C#N)C(=O)NC2CCCCC2)c1O | -5.3%
51 | O=C(NCC1CCCO1)c1ccc(S(=O)(=O)N2CCCCC2)cc1 (centres undefined) | -4.5%
52 | COc1ccc(C2=NC(=Cc3ccc(Br)cc3)C(=O)O2)cc1 | 22.5%
53 | COc1ccc(C2=N/C(=C/c3ccccc3OC)C(=O)N2c2ccccc2)cc1 | 6.4%
54 | O=C1S/C(=C/c2ccc(Cl)c(Cl)c2)C(=O)N1c1ccccc1 | 17.9%
55 | COc1ccc(OC)c(N=Cc2c(O)n(-c3ccccc3Cl)c(=O)[nH]c2=O)c1 | 98.7%
56 | O=C1CC(c2ccccc2)CC(O)=C1C=Nc1ccc(Br)cc1 (centres undefined) | -3.8%
57 | CCCOc1ccc(N2C(=O)CC(NCCNc3ccc([N+](=O)[O-])cn3)C2=O)cc1 (centres undefined) | -1.7%
58 | CCOc1ccccc1NC(=O)/C=C/c1ccc(Cl)cc1 | 11.4%
59 | Clc1ccc(CN2CCN(/N=C/c3ccc(Br)s3)CC2)cc1 | 14.6%
60 | Cc1oc2c(CN(CC(C)C)CC(C)C)c(O)ccc2c(=O)c1-c1nc2ccccc2s1 | 12.7%
61 | O=C(CCN1C(=O)c2ccccc2C1=O)NCC1CCCO1 (centres undefined) | 9.6%
62 | O=[N+]([O-])c1c(NC2CC2)ncnc1NC1CC1 | 10.9%
63 | CCc1ccc(N2C(=O)NC(=O)/C(=C\c3ccc(OCC(=O)O)c(OC)c3)C2=O)cc1 | 9.9%
64 | COc1cc2nc(-c3ccc(Oc4ccc([N+](=O)[O-])cc4)cc3)oc(=O)c2cc1OC | 10.6%
65 | COc1ccc(N2C(=O)NC(=O)/C(=C/c3ccc(Sc4ccc(C)cc4)o3)C2=O)cc1 | 125%
66 | C=CCOc1ccc(/C=C2\C(=O)C(C(=O)OC)=C(C)N2c2ccc(C)cc2)cc1 | -24.7%

Row | SMILES | displacement
67 | COc1ccc(CNC(=O)c2c(-c3c(Cl)cccc3Cl)noc2C)cc1 | 0.9%
68 | O=C(Nc1ccc2c(c1O)C(=O)c1ccccc1C2=O)c1ccccc1 | 12.7%
69 | COc1ccc(CCNC(=O)C(=O)Nc2ccc3c(c2)OCCO3)cc1OC | 3.4%
70 | Cc1onc(-c2c(F)cccc2Cl)c1C(=O)NCc1ccc(Cl)cc1 | -6.9%
71 | COC(=O)c1ccc(C(=O)OC)c(NC(=O)/C=C/c2ccccc2)c1 | 8.7%
72 | COc1ccc(OCCOCCN2CCC(C)CC2)cc1 | -9.4%
73 | COC(=O)c1ccccc1NC(=O)c1cnn2c(C(F)(F)F)cc(-c3ccccc3)nc12 | 11.9%
74 | O=c1oc2cc([N+](=O)[O-])ccc2nc1/C=C(\O)c1ccc(Br)cc1 | 18.6%
75 | CC(C)CNC(=O)C(=O)Nc1ccc(Oc2ccccc2)cc1 | 5.2%
76 | CC(C)c1nnc(NC(=O)Nc2ccc(Cl)c(Cl)c2)s1 | 98.2%
77 | C=CCN1C(=O)/C(=C\c2cn(CCOc3cccc(OC)c3)c3ccccc23)SC1=S | 91.7%
78 | O=C(NC(=S)Nc1ccc2c(c1)-c1ccccc1C2)c1ccccc1 | 51.9%
79 | N#C/C(=C/c1ccc(Sc2ccccc2)o1)C(=O)Nc1ccccc1 | -22.8%
80 | CCOc1ccc(S(=O)(=O)NCc2ccccc2Cl)c2ccccc12 | 3.4%
81 | COc1cccc(OCCn2cc(C=C3C(=O)NC(=S)NC3=O)c3ccccc32)c1 | 36.6%
82 | Clc1ccc(-c2noc(-c3ccc(Cl)cc3Cl)n2)cc1 | 4.3%
83 | CCOC(=O)c1c(N)sc(C(=O)Nc2ccccc2F)c1C | 12.7%
84 | Cc1ccc2nc(-c3ccc(NC(=O)c4ccc5c(c4)OCCO5)cc3)sc2c1 | 73.2%
85 | Cc1ccc(S(=O)(=O)Oc2ccc(/C=C3\SC(=S)NC3=O)cc2)cc1 | -32.2%
86 | Cc1ccc(-c2csc(-c3cc4ccccc4oc3=O)n2)cc1 | 154%
87 | COc1cccc(C2C(C(=O)Nc3ccccc3)=C(C)N=c3s/c(=C/c4ccccc4OC)c(=O)n32)c1 (centres undefined) | 12.1%
88 | COc1cc(OC)cc(C(=O)Nc2ccc3oc(-c4ccc(I)cc4)nc3c2)c1 | -5.8%

Row | SMILES | displacement
89 | O=C1NC(=Nc2ccc(F)cc2)S/C1=C\c1ccco1 | 32.8%
90 | Cc1[nH]c2ccccc2c1/C=C/c1nc2ccccc2c(=O)n1C | 186%
91 | O=C(Nc1ccc(I)cc1Cl)c1cccc(Cl)c1Cl | 11.2%
92 | NS(=O)(=O)c1ccc(N/C=C/C(=O)c2ccco2)cc1 | 74.8%
93 | Cc1cc(NC(=O)CCN2C(=O)/C(=C/c3ccccc3)SC2=S)no1 | 5.3%
94 | O=C(NCCN1CCCC1=O)Nc1ccccc1 | 10.9%
95 | Nc1ccc2c(c1)C(=O)c1ccccc1C2=O | 6.9%
96 | CCCCOC(=O)Nc1ccc(S(=O)(=O)Nc2cc(C)ccc2C)cc1 | 7.1%
97 | Cc1ccc(S(=O)(=O)/N=C(/NC(=S)N2CCOCC2)c2ccccc2)cc1 | -5.4%
98 | CN1C(=O)C(=Cc2ccc(-c3ccc(Cl)c(Cl)c3)o2)C(=O)N(C)C1=O | -3.8%
99 | O=C1c2ccc(Oc3ccc4c(c3)C(=O)N(Cc3cccnc3)C4=O)cc2C(=O)N1Cc1cccnc1 | -7%
100 | CN(C)c1ccc(/C=C2\SC(=Nc3ccc(O)cc3)NC2=O)cc1 | 50.9%
101 | CCOc1cccc(C(=O)Nc2ccc(C(=O)Nc3cccc(-c4nc5ccccc5o4)c3)cc2)c1 | 0.7%
102 | COc1ccc(C2Nc3ccccc3C(=O)N2Cc2ccco2)cc1COc1c(C)cccc1C (centres undefined) | -10.4%
103 | C=CCN1C(=O)/C(=C\c2ccc(-c3cccc(Cl)c3)o2)SC1=S | 1.4%
104 | COc1ccc2c(c1)C1C=CCC1C(c1cccc([N+](=O)[O-])c1)N2 (centres undefined) | -2.3%
105 | O=[N+]([O-])/C=C/c1ccc(-c2ccc(Cl)cc2)o1 | 14.7%
106 | CN(C)c1ccc(-c2ncnn2-c2sc3c(c2C#N)CCCC3)cc1 | 3.1%
107 | CCc1ccc(-c2csc(-c3cc4cccc(OC)c4oc3=O)n2)cc1 | -23.6%
108 | O=[N+]([O-])c1ccccc1-c1ccc(/C=C/c2ccc3ccccc3n2)o1 | 97.9%
109 | O=[N+]([O-])c1ccccc1-c1ccc(/C=N/n2cnnc2)o1 | 8.8%
